# Most compounds without a hit are left out; they make up all but 21% or so of the library.
# MRP1 act = H69AR viability gain despite doxorubicin, primary screen, MRP-1 activator project, H69AR cells, CellTiter-Glo. viability rescue. viability increase, % at 10 µM. 140,000 compounds, 0.61% hits. AID 799, 2007;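 active = viability gain under doxorubicin at or above a set limit, the compound median plus 3 SD, cut at about 4.7% in these data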;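 note: MRP-1 overexpressing cells given doxorubicin 25 µM after compound pretreatment; 18-22 h compound pretreatment then 72 h with doxorubicin before readout; 0% = doxorubicin-only wells and 100% = vehicle-treated cells without doxorubicin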
# CYP2C9 activ = human CYP2C9 activators, primary screen, biochemical, luminescence; 96,000 compounds, 1.4% hits; activation factor at 5 µM; recombinant CYP2C9, luciferin-H conversion; stronger effect = higher value; factor 1 = untreated enzyme, 0 = blocked; Cytochrome P450 2C9 (Homo sapiens), P11712;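 active = activation factor of 2 or more for CYP2C9 at a 5 µM dose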;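 note: 0 = sulfaphenazole-blocked wells and 1 = vehicle-only wells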
# CYP2C9 inh = blockers of cytochrome P450 2C9 activity – biochemical, luminescence, ADME assay, primary screen. 96,000 compounds, 20% hits. CYP2C9 Supersomes, luciferin-H conversion. P11712. AID 777, 2007. inhibition, % at 5 µM;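 active = blocking of liver enzyme CYP2C9 beyond about 50% at 5 µM, limit read from the data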
# MRP resist rev = reversal of MRP1-mediated doxorubicin resistance, primary screen, H69AR cells, doxorubicin co-treatment; H69AR cells + 2 uM doxorubicin, CellTiter-Glo, 72 h; differential viability (reversal), % at 10 µM; 85,000 compounds, 0.04% hits;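 active = viability drop by adding the cancer drug above about 55%, with treated viability meeting a 40% cutoff, limit read from the data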;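 note: viability without doxorubicin minus viability with 2 µM doxorubicin for each compound; larger differential means the compound sensitizes cells more to doxorubicin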
# CYP2C19 inhib = blockers of cytochrome P450 2C19 activity – biochemical, luminescence, ADME assay, primary screen; P33261; CYP2C19 Supersomes, luciferin-H EGE luminescence, 30 min; inhibition, % at 5 µM; 96,000 compounds, 21% hits; AID 778, 2007;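 active = CYP2C19 inhibition above a set limit at 5 µM in the primary screen, cut at about 50% in these data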;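 note: plate controls were negative control wells for no effect and 2.5 mM tranylcypromine positive control for full effect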
# Target sequence (P33261 whole entry, looked up): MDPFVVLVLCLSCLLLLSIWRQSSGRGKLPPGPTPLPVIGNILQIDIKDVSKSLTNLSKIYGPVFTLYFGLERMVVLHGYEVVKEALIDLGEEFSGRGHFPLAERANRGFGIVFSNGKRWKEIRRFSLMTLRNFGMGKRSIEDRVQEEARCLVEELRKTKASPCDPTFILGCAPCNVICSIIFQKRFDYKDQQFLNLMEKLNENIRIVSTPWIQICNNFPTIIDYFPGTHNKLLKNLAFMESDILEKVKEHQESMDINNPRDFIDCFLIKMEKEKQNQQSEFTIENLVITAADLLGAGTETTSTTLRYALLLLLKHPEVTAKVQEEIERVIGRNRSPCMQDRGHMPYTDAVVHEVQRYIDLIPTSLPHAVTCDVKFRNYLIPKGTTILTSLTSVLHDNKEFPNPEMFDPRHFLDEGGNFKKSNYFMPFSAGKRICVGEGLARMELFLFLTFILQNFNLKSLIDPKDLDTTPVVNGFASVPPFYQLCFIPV
# CYP2C19 act = human CYP2C19 activators, primary screen, biochemical, luminescence; recombinant CYP2C19, luciferin-H EGE luminescence; stronger effect = higher value; 0 = fully inhibited enzyme, 1 = untreated enzyme; activation factor at 5 µM; 96,000 tested, under 10 active;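 active = activation factor of at least 2 at 5 µM in the primary screen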;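 note: 0 = wells with 2.5 mM tranylcypromine and 1 = vehicle-only wells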
# * = called active by the depositor; / = no result given.
SMILES,MRP1 act,CYP2C9 activ,CYP2C9 inh,MRP resist rev,CYP2C19 inhib,CYP2C19 act
N#CC1=C(N)n2c(s/c(=C\c3cccs3)c2=O)=C(C#N)C1c1cccs1 (centres undefined),-2.6,/,/,/,/,/
CCn1c(SCC(=O)Nc2ccc(NC(=O)c3ccco3)cc2)nnc1-c1cccs1,/,/,/,4.0,/,/
CCCCn1nc(CC(=O)O)c2ccccc2c1=O,-1.7,1,3.1,-2.8,69.4*,0.3
CC1=C(C(N)=O)C(c2ccncc2)n2nc(-c3ccccc3Cl)nc2N1 (centres undefined),-0.4,0.9,6.2,1.9,22.1,0.8
CC1CCCCN1c1nc(-c2ccncc2)nc2ccccc12 (centres undefined),-0.5,0.2,78.5*,1.8,91.1*,0.1
CCc1ccc(/C=C/C(=O)C2C(=O)c3ccccc3C2=O)cc1,-1.6,0.4,59.5*,/,1.0,1
COCCOCCn1c(CCCO)nc2ccccc21,-1.5,1.2,-20.9,7.0,-19.4,1.2
Cn1c(CSc2nc3ccccc3n2C)nc2ccccc21,-0.4,0.9,13.2,26.2,83.9*,0.2
c1ccc(OCc2nn3c(-c4cccnc4)nnc3s2)cc1,0.4,0.8,16.2,6.8,31.9,0.7
CCC(CC)C(=O)NCc1ccccc1Cl,-3.0,0.3,67.0*,-9.7,45.3,0.5
CCCOc1ccc(OCCSc2ncccn2)cc1,2.1,0.5,50.1*,-15.1,47.2,0.5
Cc1cccc2cc(CN(CCN(C)C)C(=S)Nc3ccccc3)c(=O)[nH]c12,-0.7,/,/,/,/,/
Cc1ccc(S(=O)(=O)CCC(=O)OC(C)C(=O)c2c(C)[nH]c3ccccc23)cc1 (centres undefined),-1.4,/,/,/,/,/
CCCOC(=O)c1ccc(Oc2cn[nH]c2-c2ccc(OCC)cc2O)cc1,-5.1,0,100.0*,-3.5,88.0*,0.1
O=C(Nc1ccccc1)c1ccccc1NS(=O)(=O)c1ccc(Cl)s1,-3.1,/,/,/,/,/
CC(=O)Nc1cccc(NC(=O)CSc2nc(C)c(C)c(C)c2C#N)c1,-1.8,0.8,18.9,1.7,67.4*,0.3
O=C(NCCc1ccccc1)c1c(F)c(F)c(F)c(F)c1F,-0.7,/,/,/,/,/
Cc1ccc(C)c(N2CCN(C(=O)c3csc(C)c3C)CC2)c1,-0.2,/,/,/,/,/
CCc1nc(N2CCCC2)c(C#N)c2c1CCCC2,-2.5,1.3,-27.0,11.8,23.7,0.8
COc1ccc(-c2onc(C)c2-c2ccc(C(=O)OC(C)C)o2)c(O)c1,-3.6,0,98.2*,1.2,98.4*,0
Cc1sc(NC(=O)c2oc3ccccc3c2C)c(C#N)c1C,-1.9,1.1,-12.2,3.8,5.9,0.9
CCCCN(CC)C(=O)Cn1c(=O)sc2ccccc21,-1.0,1,3.8,17.5,43.5,0.6
CC(=O)c1cccc(NC(=O)C2CCN(S(=O)(=O)c3ccc(F)cc3)CC2)c1,-1.4,0.4,63.3*,5.6,53.2*,0.5
O=S(=O)(Nc1nc2ccccc2nc1N1CCN(c2ccccc2F)CC1)c1ccc(Cl)cc1,0.9,0,100.1*,-7.8,28.9,0.7
CCCCN=C(Nc1ccc(Cl)cc1)c1cccnc1,-0.6,0.8,20.0,/,67.0*,0.3
SMILES,MRP1 act,CYP2C9 activ,CYP2C9 inh,MRP resist rev,CYP2C19 inhib,CYP2C19 act
CC(C)(C)NC(=O)c1ccc(COCC(F)(F)F)o1,-0.8,1.2,-20.3,5.2,-4.4,1
CCOC(=O)c1[nH]c2ccccc2c1NC(=O)c1ccc(S(=O)(=O)N2CCCCC2)cc1,-2.8,/,/,/,/,/
C/C(=N\NC(=O)c1csc(C)c1C)c1ccc(Cl)s1,1.8,1.1,-10.4,/,4.2,1
O=C(CCCc1nc(-c2ccccc2Cl)no1)NCc1cccnc1,-1.9,1,1.2,-36.0,60.8*,0.4
CSc1ccc(-c2nc3cnccn3c2Nc2ccc3c(c2)OCO3)cc1,-2.3,0.1,87.6*,/,95.9*,0
Cc1ccc(/C=C2\OC(=O)c3ccccc32)cc1,-3.0,0.8,17.1,/,4.9,1

# Source: PubChem BioAssay (several laboratories)
